Data reported in PubChem BioAssay (NCI).
The panel holds about 83,000 compounds, 20% with a hit somewhere; the sample as a whole holds those more often.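 In brief: 96-well plates, 48 h treatment, single concentration, percent growth endpoint.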 The source made the active and inactive calls. The calls were made as follows: active = growth percent below 10; inactive = the rest.

Experiments:
Test in all cases: NCI-60 one-dose screen, 48 h (100 = growth as untreated, 0 = no growth, -100 = all killed)
Conditions in all cases: 10 µM unless noted
NCI-H226 lung = tested on: NCI-H226 lung
NCI-H322M lung = tested on: NCI-H322M lung
HOP-62 NSCLC = tested on: HOP-62 NSCLC
NCI-H460 lung = tested on: NCI-H460 lung
HOP-92 NSCLC = tested on: HOP-92 NSCLC
NCI-H522 lung = tested on: NCI-H522 lung
A549/ATCC NSCLC = tested on: A549/ATCC NSCLC
786-0 renal = tested on: 786-0 renal
COLO 205 colon = tested on: COLO 205 colon

Measured: growth

Cc1cc(O)c(C2=NN(c3ccc(S(N)(=O)=O)cc3)C(c3ccc(Cl)cc3)C2)c(C)c1Cl (centres undefined)
active: NCI-H460 lung 3.35%
inactive: NCI-H226 lung 106% | NCI-H322M lung 75.3% | HOP-62 NSCLC 84.3% | HOP-92 NSCLC 21.3% | NCI-H522 lung 57.7% | A549/ATCC NSCLC 33.2% | 786-0 renal 43.3% | COLO 205 colon 30.8%

CCOC(=O)c1ccc(NCCC(=O)O)cc1
inactive: NCI-H226 lung 100% | NCI-H322M lung 104% | HOP-62 NSCLC 95.9% | NCI-H460 lung 116% | HOP-92 NSCLC 89.4% | NCI-H522 lung 91.3% | 786-0 renal 96.2% | COLO 205 colon 121%

CC[C@H](Nc1nc(N)nc(C2CC2)c1C#N)c1nc2cccc(NCc3ccc(C(=O)NO)cc3)c2c(=O)n1-c1ccccc1
active: NCI-H226 lung -21.9% | HOP-62 NSCLC 5.11% | NCI-H460 lung -15.1% | HOP-92 NSCLC -14% | NCI-H522 lung -29.6% | A549/ATCC NSCLC -30.6% | 786-0 renal -9.68% | COLO 205 colon -17.8%
inactive: NCI-H322M lung 21.3%

Cc1cc(NC(=O)C2c3ccccc3C(=O)N(CC(C)C)C2c2cccs2)no1 (centres undefined)
active: HOP-92 NSCLC -0.868% | NCI-H522 lung -66.5% | 786-0 renal -32.6% | COLO 205 colon -83.9%
inactive: NCI-H226 lung 103% | NCI-H322M lung 107% | HOP-62 NSCLC 43.8% | NCI-H460 lung 69.1% | A549/ATCC NSCLC 35.3%

Fc1[nH]nc2ccc([C@@H]3Nc4ccc5[nH]ncc5c4[C@H]4C5CCC(C5)[C@@H]34)cc12 (some centres undefined)
active: COLO 205 colon 9.22%
inactive: NCI-H226 lung 47.5% | NCI-H322M lung 47.7% | HOP-62 NSCLC 37.6% | NCI-H460 lung 11.5% | HOP-92 NSCLC 67.3% | NCI-H522 lung 10.3% | A549/ATCC NSCLC 28% | 786-0 renal 51.9%

COc1ccc(-c2n[nH]nc2-c2cc(OC)c3c(c2)OCO3)cc1
inactive: NCI-H226 lung 69.1% | HOP-62 NSCLC 18.5% | HOP-92 NSCLC 29% | A549/ATCC NSCLC 13.9% | 786-0 renal 20.5%
active: NCI-H460 lung 7.77% | NCI-H522 lung -51.6% | COLO 205 colon -93.1%

COc1ccc(-c2oc(=O)ccc2-c2cc(OC)c(OC)c(OC)c2)cc1F
inactive: NCI-H226 lung 82.9% | NCI-H322M lung 95.4% | HOP-62 NSCLC 67.3% | NCI-H460 lung 56.3% | HOP-92 NSCLC 62.6% | NCI-H522 lung 50.8% | A549/ATCC NSCLC 27.8% | 786-0 renal 75.2% | COLO 205 colon 57.5%

COc1cc2cc(C(=O)Nc3ccccc3)c(N)nc2cc1OC
inactive: NCI-H322M lung 44.1% | HOP-62 NSCLC 47.7% | A549/ATCC NSCLC 15.3% | 786-0 renal 21.2%
active: NCI-H460 lung -40.2% | HOP-92 NSCLC -11.4% | NCI-H522 lung -65.3% | COLO 205 colon -93.3%

O=c1[nH]c2ccccc2n2cc3cccnc3c12
inactive: NCI-H226 lung 64.2% | NCI-H322M lung 116% | HOP-62 NSCLC 68.7% | NCI-H460 lung 37.3% | HOP-92 NSCLC 83.6% | A549/ATCC NSCLC 83.5% | 786-0 renal 71.1% | COLO 205 colon 70%

O=C(CCCCCCc1nc2ccc(Br)cc2[nH]1)NO
inactive: NCI-H226 lung 19.3% | HOP-62 NSCLC 12.5%
active: NCI-H322M lung 4.52% | NCI-H460 lung -25.6% | HOP-92 NSCLC -21.7% | NCI-H522 lung -16% | A549/ATCC NSCLC 7.55% | 786-0 renal -4.46% | COLO 205 colon -98.5%

COc1ccc(C(=O)C(CN(C)C)c2ccccc2)cc1 (centres undefined)
inactive: NCI-H226 lung 71.5% | NCI-H322M lung 96% | HOP-62 NSCLC 83.6% | NCI-H460 lung 47.7% | A549/ATCC NSCLC 72.6% | COLO 205 colon 22.8%
active: HOP-92 NSCLC -4.35% | NCI-H522 lung -73.9% | 786-0 renal -36.2%

C#CC[C@@H]1C[C@]2(C)[C@H]3CC=C4[C@H]5[C@@H](C)[C@H](C)CC[C@]5(C(=O)NCCCCCCCCN)CC[C@@]4(C)[C@]3(C)CC[C@H]2C(C)(C)[C@H]1OC(C)=O
active: NCI-H460 lung -63.8% | NCI-H522 lung -1.25% | COLO 205 colon -23.4%
inactive: NCI-H226 lung 94.6% | NCI-H322M lung 80.4% | HOP-62 NSCLC 104% | HOP-92 NSCLC 53.1% | A549/ATCC NSCLC 46.5% | 786-0 renal 80.6%

CCn1c(CN2CCN(Cc3ccccc3)CC2)nc2cc(NC(=O)c3cccs3)ccc21
active: NCI-H226 lung -35.5% | NCI-H322M lung -69% | HOP-62 NSCLC -81.6% | NCI-H460 lung -69.9% | HOP-92 NSCLC -72.3% | NCI-H522 lung -64.4% | A549/ATCC NSCLC -72.9% | 786-0 renal -67.8% | COLO 205 colon -91.3%

NC(N)=N/N=C\c1cccc(OCc2ccccc2)c1
inactive: NCI-H226 lung 86.2% | NCI-H322M lung 91.7% | HOP-62 NSCLC 79.6% | NCI-H460 lung 95.3% | HOP-92 NSCLC 40.9% | A549/ATCC NSCLC 87.9% | 786-0 renal 79.6%
active: COLO 205 colon -70.9%

COc1ccc(C(=O)c2c(N)nc3n2CCCC3)cc1OC
inactive: NCI-H226 lung 96.9% | HOP-62 NSCLC 102% | NCI-H460 lung 105% | HOP-92 NSCLC 118% | NCI-H522 lung 81.7% | A549/ATCC NSCLC 102% | 786-0 renal 100% | COLO 205 colon 107%
